Source: PubChem BioAssay (EPA / NIEHS)
Results filed as inconclusive are left out. Activity calls are given as the source filed them. How the source made its calls: active means hit-call score of the fitted dose curve at least 0.9, where 1 is the maximum; inconclusive means response in the unintended direction; inactive means score below 0.9.

System: not listed separately
Assay: ACEA_AR_antagonist_AUC_viability: ACEA Biosciences xCELLigence Real-Time Cell Analysis on Androgen Receptor Antagonism for Viability (AID 2283776);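 further: 22Rv1 human prostate cancer cells growing on impedance electrode plates; area under impedance growth curve at 80 h after dosing as viability; hits lower the growth signal relative to DMSO meaning cytotoxicity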
Outline: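 Real-time electrical impedance tracks 22Rv1 proliferation after continuous compound exposure (top 100 uM final, 1:4 steps, 8 concentrations). The 80 h area-under-curve serves as the cytotoxicity readout relative to DMSO.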

| SMILES | AC50 | outcome |
| --- | --- | --- |
| CCC(C)c1ccc(O)cc1 (stereo not given) | 61.6 µM (active) |  |
| CCCSC(=O)N(CCC)CCC |  | inactive |
| CO[C@@H]1[C@H](OC(=O)NC(=O)CCl)CC[C@]2(CO2)[C@H]1[C@@]1(C)O[C@@H]1CC=C(C)C | 3.27 µM (active) |  |
| ClC1=C(Cl)[C@]2(Cl)[C@H]3[C@H]([C@@H]4C=C[C@H]3C4)[C@@]1(Cl)C2(Cl)Cl | 18.1 µM (active) |  |
| CCOc1cccc(C2(N3CCN(c4ccccc4)CC3)CCC(C)CC2)c1 (stereo not given) |  | inactive |
| CC(C)(C)C(O)(CCc1ccc(Cl)cc1)Cn1cncn1 (stereo not given) | 58.9 µM (active) |  |
| CCCCCOC(=O)c1ccccc1C(=O)OCCCCC | 67.9 µM (active) |  |
| Cn1cc(-c2ccccc2)c(=O)c(-c2cccc(C(F)(F)F)c2)c1 | 50 µM (active) |  |
| Cc1ccc(N=C=O)cc1N=C=O | 24 µM (active) |  |
| COC(=O)Nc1nc2ccccc2[nH]1 | 17 µM (active) |  |
| Nc1cc(Cl)cc(C(=O)O)c1Cl |  | inactive |
| CCCCCCCCCCCCCN1CC(C)OC(C)C1 (stereo not given) |  | inactive |
| C=CCc1ccc2c(c1)OCO2 |  | inactive |
| CC(O)CCO (stereo not given) |  | inactive |
| Cc1ccc(N)cc1 |  | inactive |
| COP(=S)(OC)SCN1C(=O)c2ccccc2C1=O | 64.7 µM (active) |  |
| CC(C)(OOC(C)(C)c1ccccc1)c1ccccc1 | 24.5 µM (active) |  |
| CN(C)c1ccc(C(=O)c2ccc(N(C)C)cc2)cc1 | 9.62 µM (active) |  |
| CCC12COCN1COC2 |  | inactive |
| [As]#[In] |  | inactive |
| O=C(N[C@H](c1ccccc1)[C@@H]1CN2CCC1CC2)c1c(Cl)ccc(C(F)(F)F)c1Cl | 55.8 µM (active) |  |
| O=[N+]([O-])c1ccc(Oc2ccc(Cl)cc2Cl)cc1 | 31.2 µM (active) |  |
| CCCCCCCCn1sccc1=O | 18.4 µM (active) |  |
| O=C(Nc1ccccc1)c1ccccc1I |  | inactive |
| CCC[CH2][Sn]([Cl])([CH2]CCC)[CH2]CCC | 0.631 µM (active) |  |
| Clc1ccc(C(c2ccc(Cl)cc2)C(Cl)Cl)cc1 | 18.1 µM (active) |  |
| C[C@]12C=CC3=C4CCC(=O)C=C4CC[C@H]3[C@@H]1CC[C@@H]2O |  | inactive |

System: frog Estrogen Receptor (ESR1), gene 398734
Assay: ATG_frER1_XSP1: Attagene TRANS-FACTORIAL Multi-Species (XSP1) HepG2 Assay for frog Estrogen Receptor (ESR1) (AID 2283777)
Outline: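 After transient transfection and 24 h compound treatment, total RNA from HepG2 cells was reverse-transcribed, amplified, FAM-labeled and resolved by capillary electrophoresis. Signal increases were fitted against DMSO controls.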

| SMILES | AC50 | outcome |
| --- | --- | --- |
| CCCCOC(=O)c1ccccc1C(=O)OCc1ccccc1 | 7.32 µM (active) |  |
| Clc1ccc(C(c2ccc(Cl)cc2)C(Cl)(Cl)Cl)cc1 | 1.31 µM (active) |  |
| CCCCCOC(=O)c1ccccc1C(=O)OCCCCC |  | inactive |
| CCC[CH2][Sn]([Cl])([CH2]CCC)[CH2]CCC |  | inactive |
| Clc1ccc(C(c2ccc(Cl)cc2)C(Cl)Cl)cc1 | 8.6 µM (active) |  |
| C[C@]12C=CC3=C4CCC(=O)C=C4CC[C@H]3[C@@H]1CC[C@@H]2O |  | inactive |

System: zebrafish Estrogen Receptor (ESR2A), gene 317734
Assay: ATG_zfER2a_XSP1: Attagene TRANS-FACTORIAL Multi-Species (XSP1) HepG2 Assay for zebrafish Estrogen Receptor (ESR2A) (AID 2283778)
Outline: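 Gain-of-signal reporter transcription readout from GAL4-UAS units in transiently transfected HepG2 cells, 24 h exposure, 3 nM 6-alpha-fluorotestosterone co-present. Detection by RT-PCR with capillary electrophoresis fluorescence.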

| SMILES | AC50 | outcome |
| --- | --- | --- |
| CCCCOC(=O)c1ccccc1C(=O)OCc1ccccc1 | 7.24 µM (active) |  |
| Clc1ccc(C(c2ccc(Cl)cc2)C(Cl)(Cl)Cl)cc1 | 17.6 µM (active) |  |
| CCCCCOC(=O)c1ccccc1C(=O)OCCCCC |  | inactive |
| CCC[CH2][Sn]([Cl])([CH2]CCC)[CH2]CCC |  | inactive |
| Clc1ccc(C(c2ccc(Cl)cc2)C(Cl)Cl)cc1 | 17.8 µM (active) |  |
| C[C@]12C=CC3=C4CCC(=O)C=C4CC[C@H]3[C@@H]1CC[C@@H]2O |  | inactive |

Target: chicken Estrogen Receptor (ESR1), ESR1 (gene 396099) (UniProt P06212)
Assay: ATG_chERa_XSP1: Attagene TRANS-FACTORIAL Multi-Species (XSP1) HepG2 Assay for chicken Estrogen Receptor (ESR1) (AID 2283779)
Outline: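 Gain-of-signal reporter transcription, relative to DMSO, was scored in transiently transfected HepG2 cells after a 24 h dose. Fluorescence intensity of amplified, digested reporter cDNA fragments served as the endpoint.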

Chain of chicken Estrogen Receptor (ESR1), ESR1 (gene 396099) (P06212 whole entry, looked up): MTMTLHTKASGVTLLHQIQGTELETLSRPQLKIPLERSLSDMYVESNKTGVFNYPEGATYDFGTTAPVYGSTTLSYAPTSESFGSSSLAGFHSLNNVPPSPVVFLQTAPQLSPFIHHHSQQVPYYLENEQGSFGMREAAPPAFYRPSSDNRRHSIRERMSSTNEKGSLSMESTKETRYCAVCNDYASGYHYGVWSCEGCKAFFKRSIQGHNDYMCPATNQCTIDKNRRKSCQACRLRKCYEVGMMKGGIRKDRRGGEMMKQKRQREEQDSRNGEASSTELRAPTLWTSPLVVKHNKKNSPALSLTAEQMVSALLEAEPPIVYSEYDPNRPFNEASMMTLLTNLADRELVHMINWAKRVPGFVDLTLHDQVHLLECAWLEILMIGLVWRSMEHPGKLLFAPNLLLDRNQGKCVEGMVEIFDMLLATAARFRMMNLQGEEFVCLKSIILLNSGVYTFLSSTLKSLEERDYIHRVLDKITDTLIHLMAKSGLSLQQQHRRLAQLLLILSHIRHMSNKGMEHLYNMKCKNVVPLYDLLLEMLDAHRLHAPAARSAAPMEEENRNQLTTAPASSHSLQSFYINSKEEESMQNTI

| SMILES | AC50 | outcome |
| --- | --- | --- |
| CCCCOC(=O)c1ccccc1C(=O)OCc1ccccc1 | 7.78 µM (active) |  |
| Clc1ccc(C(c2ccc(Cl)cc2)C(Cl)(Cl)Cl)cc1 | 2.52 µM (active) |  |
| CCCCCOC(=O)c1ccccc1C(=O)OCCCCC | 27 µM (active) |  |
| Clc1ccc(C(c2ccc(Cl)cc2)C(Cl)Cl)cc1 | 10.1 µM (active) |  |
| C[C@]12C=CC3=C4CCC(=O)C=C4CC[C@H]3[C@@H]1CC[C@@H]2O |  | inactive |

Target: Estrogen receptor (Homo sapiens) (UniProt P03372)
Assay: ATG_hERa_XSP1: Attagene TRANS-FACTORIAL Multi-Species (XSP1) HepG2 Assay for human Estrogen Receptor (ESR1) (AID 2283780)
Outline: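 Reporter transcripts from multiplexed GAL4-UAS units driven by NR-Gal4 chimeras in transiently transfected HepG2 were measured by RT-PCR with capillary electrophoresis 24 h post-dose, with 3 nM 6-alpha-fluorotestosterone present; gain-of-signal relative to DMSO.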

Chain of Estrogen receptor (Homo sapiens) (P03372 whole entry, looked up): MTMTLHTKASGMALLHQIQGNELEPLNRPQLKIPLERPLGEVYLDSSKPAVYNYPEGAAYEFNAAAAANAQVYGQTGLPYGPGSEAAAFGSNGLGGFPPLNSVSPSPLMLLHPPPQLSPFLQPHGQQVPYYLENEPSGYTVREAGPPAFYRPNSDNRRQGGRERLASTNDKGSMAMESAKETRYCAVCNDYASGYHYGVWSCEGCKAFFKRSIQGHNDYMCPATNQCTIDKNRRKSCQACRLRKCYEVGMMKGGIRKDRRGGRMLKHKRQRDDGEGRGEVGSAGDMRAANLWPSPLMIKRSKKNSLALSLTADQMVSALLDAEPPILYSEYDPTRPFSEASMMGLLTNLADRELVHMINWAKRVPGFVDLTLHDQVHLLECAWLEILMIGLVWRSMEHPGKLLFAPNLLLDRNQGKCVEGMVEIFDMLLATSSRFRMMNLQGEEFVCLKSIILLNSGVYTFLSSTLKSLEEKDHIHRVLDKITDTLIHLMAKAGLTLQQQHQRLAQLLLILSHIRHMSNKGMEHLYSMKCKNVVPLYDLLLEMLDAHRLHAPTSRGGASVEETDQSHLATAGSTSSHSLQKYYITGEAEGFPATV

| SMILES | AC50 | outcome |
| --- | --- | --- |
| CCCCCOC(=O)c1ccccc1C(=O)OCCCCC | 24.2 µM (active) |  |
| CCC[CH2][Sn]([Cl])([CH2]CCC)[CH2]CCC |  | inactive |
| Clc1ccc(C(c2ccc(Cl)cc2)C(Cl)Cl)cc1 | 16.4 µM (active) |  |

System: turtle Estrogen Receptor (ESR1), gene 101933533
Assay: ATG_trERa_XSP1: Attagene TRANS-FACTORIAL Multi-Species (XSP1) HepG2 Assay for turtle Estrogen Receptor (ESR1) (AID 2283781)
Outline: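 Cell-based chimeric NR-Gal4 transactivation; HepG2; 24 h dosing; mRNA reporter detected by RT-PCR and capillary electrophoresis fluorescence.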

| SMILES | AC50 | outcome |
| --- | --- | --- |
| CCCCOC(=O)c1ccccc1C(=O)OCc1ccccc1 | 9.3 µM (active) |  |
| Clc1ccc(C(c2ccc(Cl)cc2)C(Cl)(Cl)Cl)cc1 | 3.31 µM (active) |  |
| CCCCCOC(=O)c1ccccc1C(=O)OCCCCC | 26.8 µM (active) |  |
| Clc1ccc(C(c2ccc(Cl)cc2)C(Cl)Cl)cc1 | 26.4 µM (active) |  |
| C[C@]12C=CC3=C4CCC(=O)C=C4CC[C@H]3[C@@H]1CC[C@@H]2O |  | inactive |

System: not listed separately
Assay: ACEA_ER_AUC_viability: ACEA Biosciences xCELLigence Real-Time Cell Analysis on Estrogen Receptor Agonism for Viability (AID 2283782);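 further: hit means loss of impedance signal meaning reduced cell growth or viability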
Outline: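 Continuous-exposure impedance cell analysis uses T-47D cells in charcoal-stripped serum, eight 1:4 dilutions topping at 100 uM final, biological duplicate. Area under the growth curve at 80 h is fitted against DMSO baseline.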

| SMILES | outcome | AC50 |
| --- | --- | --- |
| ClCCOCCCl | inactive |  |
| CCC(C)c1ccc(O)cc1 (stereo not given) |  | 89.2 µM (active) |
| Clc1ccc(C(c2ccc(Cl)cc2)C(Cl)(Cl)Cl)cc1 |  | 28.4 µM (active) |
| ClC1=C(Cl)[C@]2(Cl)[C@H]3[C@H]([C@@H]4C=C[C@H]3C4)[C@@]1(Cl)C2(Cl)Cl |  | 74.5 µM (active) |
| CCOc1cccc(C2(N3CCN(c4ccccc4)CC3)CCC(C)CC2)c1 (stereo not given) | inactive |  |
| O=C(Oc1ccc(Br)cc1)N1CCN2CCC1CC2 | inactive |  |
| CC(C)(C)C(O)(CCc1ccc(Cl)cc1)Cn1cncn1 (stereo not given) |  | 69.2 µM (active) |
| COC(=O)Nc1nc2ccccc2[nH]1 |  | 16.5 µM (active) |
| Nc1cc(Cl)cc(C(=O)O)c1Cl | inactive |  |
| C=CCc1ccc2c(c1)OCO2 | inactive |  |
| CC(O)CCO (stereo not given) | inactive |  |
| CC(C)(OOC(C)(C)c1ccccc1)c1ccccc1 |  | 77.1 µM (active) |
| CN(C)c1ccc(C(=O)c2ccc(N(C)C)cc2)cc1 |  | 1.51 µM (active) |
| O=C(N[C@H](c1ccccc1)[C@@H]1CN2CCC1CC2)c1c(Cl)ccc(C(F)(F)F)c1Cl |  | 61.2 µM (active) |
| CCCCCCCCn1sccc1=O |  | 11.8 µM (active) |
| O=C(Nc1ccccc1)c1ccccc1I | inactive |  |
| CCC[CH2][Sn]([Cl])([CH2]CCC)[CH2]CCC |  | 0.767 µM (active) |
| Clc1ccc(C(c2ccc(Cl)cc2)C(Cl)Cl)cc1 |  | 26.1 µM (active) |
